According to PubChem BioAssay AID2314 (National Center for Advancing Translational Sciences (NCATS), 2010):
The whole screen tested about 300,000 compounds, of which about 37,000 (12%) were called active. Only a selection was taken, and actives are over-represented in it overall. A number with no mark means an inactive call. Rule as the data show it: active = max response mostly above about 13% (no sharp cut-off); inactive = mostly below about 14%.

Experiment: Cycloheximide Counterscreen for Small Molecule Inhibitors of Shiga Toxin; also: read at 38.3 µM for the half of the compounds with a filed dose; 0% is about no effect
Details: cell reporter, cycloheximide protein synthesis inhibition counterscreen; active compounds read high

Structure (SMILES)	max response
COc1ccccc1CNC(=O)c1ccc(SC)cc1OC	8.03%
COc1cc(N=Cc2c(O)[nH]c3ccccc23)cc(OC)c1OC	6.65%
NC(=NC(=O)c1ccccc1)N1CCOCC1	-1.9%
O=c1/c(=C/c2ccc(CNS(=O)(=O)c3ccccc3)o2)sc2n1CCN=2	-4.34%
Cc1ccc(CN2CCCOCCS2(=O)=O)cc1	0.911%
Cc1cc(N2CCOCC2)nc2ccc(NC(=S)N3CCN(Cc4ccccc4)CC3)cc12	3.98%
COc1cc(NC(=O)Nc2ccc(C)cc2)cc([N+](=O)[O-])c1	24%
Cc1nc2ccc(C(=O)O)cc2[nH]1	-7.8%
Cc1ccc(NC(=O)C(CC(=O)O)C2CCCO2)c(C)c1 (stereo unspecified)	-2.11%
O=C(COc1cccc(-n2cnnn2)c1)NCCC1=CCCCC1	0.68%
C=C(C)C(=O)Nc1cccc(C(C)=O)c1	-4.07%
O=S(=O)(c1ccccc1)N1CN(Cc2ccc(F)cc2)c2nc3ccccc3nc21	19.8% (active)
COc1ccc2c(c1)N(C)/C(=C1/SC(=S)N(NC(C)=O)C1=O)S2	5.97%
CCOC(=O)c1cc2sccc2n1Cc1ccc(C#N)cc1	-2.12%
Cc1ccc(S(=O)Cc2ccc(C(=O)N3CCN(C4CCCCC4)CC3)o2)cc1 (stereo unspecified)	0.779%
CC(C)c1nc(CNC(=O)CC2C(=O)NCCN2Cc2cccc(F)c2F)cs1 (stereo unspecified)	-2.45%
CCn1cc(S(=O)(=O)c2cccc(C)c2)c(=O)c2cc(F)c(N3CCN(C)CC3)cc21	-2.21%
Cc1nc(NC(=O)C2CCCCC2)sc1C	40.1% (active)
Cc1c(C(=O)NC(C)C2CC3CCC2C3)cccc1[N+](=O)[O-] (stereo unspecified)	-3.79%
CCCCCCSc1nsc(N)n1	23.1% (active)
O=c1cc(Cl)c2ccccc2n1-c1ccccc1	-3.75%
COc1cccc(OC)c1C(=O)Nc1nnc(C(C)C)s1	-1.98%
CCN(CC)c1ccc(C(=O)N/N=C(\C)c2cccc(OC)c2)cc1	-2.4%

Structure (SMILES)	max response
COc1ccccc1CCNC(=O)c1c(C)nn(CC(C)C)c1Cl	39% (active)
COCCCNC(=S)NC(=O)c1ccc([N+](=O)[O-])cc1	27.5% (active)
CCN(CC)c1ccc(C(=O)NNC(=O)CCc2nc3ccccc3c(=O)[nH]2)cc1	8.34%
CC(NC(=O)c1cc(=O)[nH]c2ccccc12)c1ccc(F)cc1F (stereo unspecified)	-4.29%
O=C(Nc1ccc(Cl)cc1)Nc1ccc(Oc2cccnc2)nc1	46.4% (active)
CCOC(=O)C1CCN(c2ncnc3c2c(-c2ccccc2)cn3-c2ccc(C)cc2)CC1	1.88%
Cc1cc(OC(C)C(=O)Nc2ccc(S(=O)(=O)Nc3onc(C)c3C)cc2)cc(C)c1Cl (stereo unspecified)	-2.3%
O=C1CN(Cc2ccccc2)S(=O)(=O)c2ccccc21	-0.808%
Clc1nc(NC2CCCC2)nc(N2CCOCC2)n1	-1.13%
CCCCCOc1ccc(CSC2=NCCN2)cc1[N+](=O)[O-]	16.2% (active)
CCOc1ccc(NC(=O)NNC(=O)c2ccc(Cl)cc2Cl)cc1	-2.33%
COC(c1ccccc1)(c1ccccc1)C(Oc1nc(C)cc(C)n1)C(=O)O (stereo unspecified)	-1.54%
COc1cc(S(=O)(=O)N2CCOCC2)ccc1NC(=O)COc1ccc(N(C)S(=O)(=O)c2ccc(C)cc2)cc1	-7.22%
Cc1cccn2c(=O)c3cc(C(=O)NCC4CCCO4)c(=N)n(Cc4ccc(F)cc4)c3nc12 (stereo unspecified)	-1.9%
Cc1cccc(NC(=O)c2ccc(COc3ccccc3[N+](=O)[O-])o2)n1	9.42%
COc1ccc(/C=C/C(=O)Nc2ccc(C)cc2)cc1S(=O)(=O)N1CCOCC1	10.5%
CC(C)(CNC(=O)Cc1ccc(Cl)cc1Cl)N1CCOCC1	-3.1%
CSCCC(NC(=O)COc1ccccc1)C(=O)Nc1ccc(C)cc1 (stereo unspecified)	4.05%
CCc1ccc(-c2cc(C(=O)NCc3ccco3)c3ccccc3n2)s1	14.1%
CCCNC(=S)N1CCCC(c2nc3ccccc3[nH]2)C1 (stereo unspecified)	-2.62%
CCC(=O)Nc1cccc(NC(=O)CSc2nnc(-c3ccc(NS(C)(=O)=O)cc3)n2C)c1	-1.2%
CCC(=O)Nc1ccc(Nc2nc(Cl)nc(Nc3ccc(NC(=O)CC)cc3)n2)cc1	-3.17%
CC(C)CC(COCc1ccc(Cl)cc1)N1CCN(C(=O)c2ccc(C(F)(F)F)cc2)CCC1=O (stereo unspecified)	-2.17%

Structure (SMILES)	max response
CC1CCN(C(=O)c2ccc(CSc3ccc(Cl)cc3)cc2)CC1	-3.83%
O=C(O)CSc1nnc(-c2ccc3c(c2)OCO3)n1-c1ccccc1	12.9%
CCCCN(CC(=O)NC(C)(C)C)C(=O)C(=O)Nc1ccc2c(c1)OCCO2	5.6%
CCOc1ccc2nc(NC(=O)CSc3nc4c(c(=O)n(C)c(=O)n4C)n3CC)sc2c1	-6.89%
CCOc1ccc(NC(=O)COc2ccc(S(=O)(=O)N3CCCC3)cc2)cc1	1.08%
Cc1cccc(C(=O)Nc2ccccc2N2CCN(c3ccc(F)cc3)CC2)c1	-0.148%
CCC(NC(=O)c1cc(COc2ccc(F)c(F)c2)on1)c1ccncc1 (stereo unspecified)	33.7% (active)
CN(c1cccc(NC(=O)Nc2ccc(Cl)cc2)c1)S(C)(=O)=O	36.6% (active)
NC(=O)c1nsc(C(=O)N(CCCN2CCOCC2)C(C(=O)NC2CCCCC2)c2ccc(Cl)cc2)c1N (stereo unspecified)	0.533%
COc1ccc(-c2nc3n(c2Br)CCC3)cc1	45.3% (active)
CCOc1ccccc1NC(=O)COc1ccc(S(=O)(=O)N2CCCC2)cc1	-2.13%
COc1ccc(Cl)cc1NC(=O)CN(C)C(=O)CNC(=O)C12CC3CC(CC(C3)C1)C2	6.85%
COc1cccc(NS(=O)(=O)c2ccc(-c3coc(C)n3)cc2)c1	15.9%
COc1ccc(NC(=O)c2cccc3c2C(=O)N(CC2CCCO2)C3)cc1OC (stereo unspecified)	1.17%
COc1ccc(NC(=O)CCN2C(=O)/C(=C/c3ccc4c(c3)OCO4)SC2=S)cc1	-1.34%
Cc1cc(-c2n[nH]c(=S)n2/N=C/C(Br)=C/c2ccccc2)n[nH]1	95.8% (active)
COc1ccc(S(=O)(=O)NCC(=O)NCc2cc(=O)n(C)c(=O)n2C)cc1F	-6.78%
Cc1c(NC(=O)c2cc(-c3ccc(Br)cc3)on2)c(=O)n(-c2ccccc2)n1C	-1.9%
CN(C)c1ccc(S(=O)(=O)NCC(=O)NCC2CCCCC2)cc1[N+](=O)[O-]	-5.92%
O=C(CN1C(=O)S/C(=C\c2ccccc2F)C1=O)NCCCn1ccnc1	-0.628%
Cc1nn(C(C)C(=O)NCCC2=CCCCC2)c(=O)c2nn(-c3ccccc3)c(C)c12 (stereo unspecified)	12.2%
COc1ccc(C(=O)ON=C2c3ccccc3-c3ccccc32)cc1OC	-2.66%
Cc1cc(Nc2ccc(N3CCOCC3)cc2)c2cccc(C)c2n1	-1.97%

Structure (SMILES)	max response
Cc1ccc(-c2noc(CSc3nnnn3-c3ccccc3)n2)cc1	17.8% (active)
Oc1ccc(C2Nc3cccc4cccc(c34)N2)cc1	-1.27%
CCOC(=O)N1CCN(C(=S)Nc2ccc(C)cc2C)CC1	-5.54%
Cc1nn(C)c(C)c1C(C)NC(=O)c1ccc(OC2CCN(Cc3ccccn3)CC2)cc1 (stereo unspecified)	-1.08%
CN(c1ccc(OCC(=O)O)cc1)S(=O)(=O)c1ccc2ccccc2c1	-2.07%
O=C(NNC(=O)c1ccc(Cl)cc1Cl)c1cccs1	47.6% (active)
CCOC(=O)c1ccc(NC(=O)c2nc[nH]c2C(=O)NCc2ccccc2)cc1	-1.19%
CN(CC1CCCO1)S(=O)(=O)c1ccc(C(=O)Nc2ccc([N+](=O)[O-])cc2)cc1 (stereo unspecified)	-2.48%
CC[n+]1cc(C)ccc1/C=C/c1ccc(N(C)C)cc1	12.8%
C=CCNc1nc(N)c(C(=C(C#N)C#N)c2ccccc2)s1	1.38%
CS(=O)(=O)N(CC(=O)N1CCN(Cc2ccccc2)CC1)c1ccc2c(c1)OCCO2	-2.95%
CCNC(=S)NNC(=O)Cc1ccccc1	-1.87%
COc1ccc(Nc2ncc(F)c(N3CCOCC3)n2)cc1	27.6% (active)
O=C(C1CC(=O)N(c2ccc(Br)cc2)C1)N1CCCC1 (stereo unspecified)	4.73%
Cc1ccccc1C(=O)N1CCN(c2ccc(NC(=O)c3cccs3)cc2)CC1	-1.82%
COc1cc(OC)c(C(=S)N2CCCC2)cc1OC	-2.47%
Oc1ccc2nc(Cc3ccccc3)[nH]c2c1	20.5% (active)
c1ccc(-c2cc(N3CCCCC3)c3ccccc3n2)cc1	-6.32%
Cc1cccc(C(=O)N2CCc3c([nH]c4ccccc34)C2CC(C)C)n1 (stereo unspecified)	26.8% (active)
Cc1ccccc1-c1nnc(SCC(=O)NCc2ccc3c(c2)OCO3)n1C	-2.35%
O=C(N/N=C/c1ccc([N+](=O)[O-])o1)c1cn(-c2ccccc2)nc1-c1ccc(F)cc1	10.8%
COc1cc(OC)cc(C(=O)Nc2ccc(-c3nc4ccccc4o3)c(O)c2)c1	24.8% (active)
